Laboratory results taken from the supplement of paper PMC11417369.
± gives the standard deviation of the averaged measurements. Whole data set: some 25,000 sequences, median “ln(normalized median fluorescence intensity)” near 10, cut for the highest 2% near 12. The full list was thinned out, with the highest values kept by preference.

Tested on: PfAP2-G AP2 domain (GST-tagged)
Test: gcPBM binding intensity (ln(normalized median fluorescence intensity)); higher = stronger DNA binding
Method in brief: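 GST-fused DNA-binding domains of P. falciparum, expressed in E. coli, were applied at about 25 μg on average for 1 h to an Agilent 4 × 180k array of primer-extended double-stranded 36-bp intergenic genomic probes and negative controls. Binding intensity is the highest Masliner-normalised natural-log median intensity across replicate spots of either probe orientation, measured with Alexa488 anti-GST antibody and a 488 nm scan.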

| Sequence | gcPBM binding intensity (ln) |
| --- | --- |
| AAATGTTAATAAAGGTGTACACAAAATAAAAAAAAT [XGTACX_site463] | 11.7 ± 0.71 |
| TACGAATTAAAAAAGAGTACAAATAAAATATCTACA [XGTACX_site7412] | 11.3 ± 0.84 |
| TTTCCTTATTAAAACACACAAATACATTATTTAATC [CACACA_site7080] | 9.875 ± 0.035 |
| ATGGACAAGTTAAACGCACACAAATATATACACCCA [CACACA_site8478] | 10.6 ± 0.39 |
| ATATTATACCCGTGTACACATTATAACCATATATAA [CACACA_site5933] | 11.7 ± 0.82 |
| GGATAAGAAAAGAAGTGTACATATATATATATATAT [XGTACX_site8290] | 11.2 ± 0.68 |
| TTTGCTTCCAAAAGTCGTACAAAAAATATTAAATAT [XGTACX_site4171] | 11.6 ± 0.9 |
| TTTTTTTTTTTTTTATGTACATATATATATTTTATT [XGTACX_site6915] | 11.2 ± 0.98 |
| TATTCGTGCAATAGTAGTACACTTAAAAATTATTCA [XGTACX_site269] | 11.6 ± 1.1 |
| CATACATTTAAAAAGTGTACGTATATGAAAAAAGGA [XGTACX_site6512] | 11.7 ± 1.1 |
| TTTTTTTTTTTTGAGTGTACTAAAATATTACCTTTT [XGTACX_site646] | 11.2 ± 0.99 |
| ATAATTCCAAGAATTTCATATATCTGAATTTTAGGT [GTGCAC_negctrl_site283] | 9.61 ± 0.2 |
| TTTTTTTTTTTTTTTACACACACAAAATATTATATG [CACACA_site2471] | 9.99 ± 0.38 |
| ATATAATGAAGTGAATGTACATATAAAATGTAAAAA [XGTACX_site8052] | 11.1 ± 0.43 |
| TAATTTATAAAAAATTGTACATTAAACATATATATA [XGTACX_site5164] | 10.8 ± 0.56 |
| TTTTTTTTTTTTTTTTGTACATAATTATATATTTAC [XGTACX_site7540] | 10.9 ± 1 |
| ATATAAAATAAATAAGTGCAGATAAATTTATGTGAC [GTGCAC_site9504] | 10.25 ± 0.057 |
| AATATATTTATATAGTGTACATTTTTTATATATGTA [XGTACX_site8142] | 11.3 ± 0.78 |
| TATATATTATTTAAAACACACAAAAAAAAAAATTAT [CACACA_site89] | 9.895 ± 0.021 |
| TATATATACATACGTACACACAAATATTAAAATATA [CACACA_site1951] | 11.5 ± 1.1 |

| Sequence | gcPBM binding intensity (ln) |
| --- | --- |
| TAAAATAATAAACAGAAGAAATCATTCATATAAAAA [XGTACX_negctrl_site502] | 9.635 ± 0.035 |
| TGCCTATTTTGGATGTGTACACATATATATATTTAT [XGTACX_site6741] | 11.7 ± 0.88 |
| TCCTTTCTTTTTTAAACATGCATATGTAATATAAAT [TGCATGCA_site979] | 10 ± 0.26 |
| AATTTTTTAAATGTGTGTACATATTATTTAAATAAT [XGTACX_site5967] | 11.5 ± 0.73 |
| ATTTATATTTATAAATGTACACATATATATTTCATT [XGTACX_site2723] | 11.2 ± 0.63 |
| ATATTTATATTTTCATGTACGTATTTTTATATATAT [XGTACX_site8478] | 11.6 ± 0.96 |
| ACAATAAAGAAGTGTACACATATATCAATAAAAAAA [CACACA_site5228] | 11.6 ± 0.95 |
| AAAAAAAAATTAATATATAAAAGGATATATATATAT [GTGCAC_negctrl_site449] | 9.77 ± 0.46 |
| AATAGCCCATATGGAATACACACTGAAAATAAAAAA [CACACA_site3373] | 10.3 ± 0.26 |
| ATAAAGTATATTATATGTACATATATATATTATATA [XGTACX_site1345] | 11.1 ± 0.52 |
| ATACTATAATAATACACACTCATTAGATATATAAAG [CACACA_site7787] | 9.99 ± 0.12 |
| ATATATATTTATAGGTGTACAAAATACTATTTTAGG [XGTACX_site8499] | 11.3 ± 0.82 |
| TTACACATATTATATATATATAAAAAAAAAAAATAT [CACACA_negctrl_site1684] | 9.82 ± 0.29 |
| AATAAATATTCATTTTGTACATATTTTTCGTATATG [XGTACX_site6104] | 10.9 ± 0.57 |
| CAACACTTATTGAAACGTACGCATATAGTTTCTTTT [XGTACX_site8960] | 11 ± 0.55 |
| ACATTCATAAAAAAAAGTACATTTTTTATAAAAGAA [XGTACX_site6197] | 11.4 ± 0.75 |
| TTTTTTATTTGACAAGCACACACTTAAATATATATA [CACACA_site3358] | 10.2 ± 0.33 |
| TATAATAAAATATTTTGTACGTATATTTTAATATTT [XGTACX_site2582] | 11.2 ± 0.72 |
| TATAAACGTATAATATGTACACACACATATATACAA [XGTACX_site1686] | 11.3 ± 0.94 |
| TTACATTATATACATACACACCCACCCACAAAAAAA [CACACA_site8187] | 10.7 ± 0.47 |

| Sequence | gcPBM binding intensity (ln) |
| --- | --- |
| AAATAAATAAATAGACGTACAAAAATATTATACATT [XGTACX_site6776] | 11.2 ± 0.8 |
| ATTATATAATTTAATCGTACACAAATATTTGTTAGT [XGTACX_site5913] | 11.3 ± 0.8 |
| ATATATTTTCAAAAAAGTAAATCAAAATAAATATAT [TGCATGCA_negctrl_site319] | 9.84 ± 0.085 |
| GTAGGTGTTTTTGGTTGTACATATAAATATATATAC [XGTACX_site3380] | 11.3 ± 0.8 |
| TATATTTATTCCTGTTGTACTTTATATTATTTTTTT [XGTACX_site1415] | 11.3 ± 0.6 |
| AAAAAAAAAAAAAGTACACACATACAGATAAATATA [CACACA_site5067] | 11.6 ± 1 |
| ATAAATAAATAAAAGCGTACATATATATAAAATATA [XGTACX_site8107] | 11.6 ± 0.88 |
| AAATTAAAATAAAATAGTACATATATTTATATTTTT [XGTACX_site1687] | 11.1 ± 0.69 |
| ATTTATATATATGTATGTACGTATGTGTGTATATGT [XGTACX_site7587] | 11.4 ± 0.88 |
| TATATTATTATGCATAGTACGTACTGTGATAAGAAT [XGTACX_site2956] | 11.4 ± 0.8 |
| TTATAAATAAAAAATACACACATATATTTATTTATA [CACACA_site6242] | 9.77 ± 0.028 |
| AATGTAAAATATAAATGTACATATATATATATATAT [XGTACX_site5071] | 11 ± 0.45 |
| AAAAAAATATAAATACGTACATATATATATATATAT [XGTACX_site432] | 11.5 ± 0.98 |
| GAAAAAAATGAAATTAGTACTTATCTTAAATTTTTA [XGTACX_site1018] | 10.8 ± 0.47 |
| TCTATTAATTAATATACACACATTAGATATAAATAT [CACACA_site7241] | 9.945 ± 0.092 |
| TTGTGTACATATTAAGTGCATATATATATATATATA | 11.7 ± 1.2 |
| ATATATATGTATGTATGTACACACAAAAAATGGAAT [XGTACX_site7879] | 11.5 ± 0.79 |
| ATGTTCTTTAAAACCACACACCCCCCAACCCCCCTC [CACACA_site2373] | 11.7 ± 1 |
| ATATATCATCATGTATGTACACACATACATATATTA [XGTACX_site2814] | 11.2 ± 0.74 |
| TTAGGTATATATAAACGTACTCACAATATCATATAA [XGTACX_site8743] | 11.1 ± 0.71 |
